Source: PubChem BioAssay AID1159580 (chemical genetic matrix, 2015)
About 2,000 (36%) of roughly 5,500 compounds were called active. Roughly 18% stayed inconclusive and do not appear here. Rule as the data show it: active = normalized growth mostly below about 0.91 (no sharp cut-off); inconclusive = no clear call, values can overlap the other calls; inactive = mostly above about 0.92. Some of the results follow.

Test: chemical genetic growth profiling, strain panel (AID 1159580);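 also: tested at 20 µM; growth read once vehicle control cultures reached saturation at 30 °C; 1 = growth at the plate median or of vehicle wells; lower values mean less growth of the strain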
Details: growth OD

Measured: normalized growth

C[C@@H]1O[C@@H](O[C@H]2C[C@@H](O)[C@]3(CO)C4C(CC[C@]3(O)C2)[C@@]2(O)CC[C@H](C3=CC(=O)OC3)[C@@]2(C)C[C@H]4O)[C@H](O)[C@H](O)[C@H]1O (some centres not stated)
inactive: S. cerevisiae deletion strains, locus YKL009W, strain mrt4, stronger effect = lower value 0.991 | S. cerevisiae deletion strains, locus YKL068W, stronger effect = lower value 0.998 | S. cerevisiae deletion strains, locus YKL085W, strain MDH1 (second series), stronger effect = lower value 0.993 | S. cerevisiae deletion strains, locus YKL085W, strain MDH1, stronger effect = lower value 0.993 | S. cerevisiae deletion strains, locus YKL160W, strain elf1, stronger effect = lower value 0.993 | S. cerevisiae deletion strains, locus YKR001C, strain vps1, stronger effect = lower value 1.01 | S. cerevisiae deletion strains, locus YKR026C, strain gcn3, stronger effect = lower value 1.02 | S. cerevisiae deletion strains, locus YKR091W, strain srl3, stronger effect = lower value 1.01 | S. cerevisiae deletion strains, locus YLL001W, strain dnm1, stronger effect = lower value 1.03 | S. cerevisiae deletion strains, locus YLL026W, stronger effect = lower value 1.03 | S. cerevisiae deletion strains, locus YLL041C, strain sdh2, stronger effect = lower value 1.01 | S. cerevisiae deletion strains, locus YLR027C, strain aat2, stronger effect = lower value 1.01 | S. cerevisiae deletion strains, locus YLR039C, strain RIC1, stronger effect = lower value 1.09 | S. cerevisiae deletion strains, locus YLR058C, strain SHM2, stronger effect = lower value 1.02 | S. cerevisiae deletion strains, locus YLR102C, strain apc9, stronger effect = lower value 0.997 | S. cerevisiae deletion strains, locus YLR113W, strain HOG1, stronger effect = lower value 1.01 | S. cerevisiae deletion strains, locus YLR221C, strain rsa3, stronger effect = lower value 1.02 | S. cerevisiae deletion strains, locus YLR258W, strain gsy2, stronger effect = lower value 1.02 | S. cerevisiae deletion strains, locus YLR262C, strain YPT6 (second series), stronger effect = lower value 1.02 | S. cerevisiae deletion strains, locus YLR262C, strain YPT6, stronger effect = lower value 1.09 | S. cerevisiae deletion strains, locus YLR268W, strain sec22, stronger effect = lower value 0.98 | S. cerevisiae deletion strains, locus YLR320W, strain mms22, stronger effect = lower value 1.03 | S. cerevisiae deletion strains, locus YLR330W, strain CHS5, stronger effect = lower value 1.01 | S. cerevisiae deletion strains, locus YLR342W, strain FKS1 (second series), stronger effect = lower value 1.04 | S. cerevisiae deletion strains, locus YLR342W, strain FKS1, stronger effect = lower value 1.02 | S. cerevisiae deletion strains, locus YLR357W, strain rsc2, stronger effect = lower value 1.01 | S. cerevisiae deletion strains, locus YLR370C, strain arc18, stronger effect = lower value 1.05 | S. cerevisiae deletion strains, locus YLR371W, strain rom2, stronger effect = lower value 0.989 | S. cerevisiae deletion strains, locus YLR384C, strain iki3, stronger effect = lower value 1.02 | S. cerevisiae deletion strains, locus YLR418C, strain cdc73, stronger effect = lower value 0.971 | S. cerevisiae deletion strains, locus YML016C, strain PPZ1, stronger effect = lower value 1.02 | S. cerevisiae deletion strains, locus YML032C, strain rad52, stronger effect = lower value 0.997 | S. cerevisiae deletion strains, locus YML120C, strain ndi1, stronger effect = lower value 1.04 | S. cerevisiae deletion strains, locus YML124C, strain tub3, stronger effect = lower value 0.987 | S. cerevisiae deletion strains, locus YMR058W, strain fet3, stronger effect = lower value 1.02 | S. cerevisiae deletion strains, locus YMR078C, strain ctf18, stronger effect = lower value 0.981 | S. cerevisiae deletion strains, locus YMR125W, strain sto1, stronger effect = lower value 1.02 | S. cerevisiae deletion strains, locus YMR129W, stronger effect = lower value 1.02 | S. cerevisiae deletion strains, locus YMR205C, strain PFK2, stronger effect = lower value 0.995 | S. cerevisiae deletion strains, locus YMR223W, strain ubp8, stronger effect = lower value 0.998 | S. cerevisiae deletion strains, locus YMR231W, strain pep5, stronger effect = lower value 1.02 | S. cerevisiae deletion strains, locus YMR263W, strain SAP30, stronger effect = lower value 1.01 | S. cerevisiae deletion strains, locus YMR307W, strain GAS1, stronger effect = lower value 1.17 | S. cerevisiae deletion strains, locus YNL067W, strain RPL9B, stronger effect = lower value 1.01 | S. cerevisiae deletion strains, locus YNL071W, strain lat1, stronger effect = lower value 1.03 | S. cerevisiae deletion strains, locus YNL183C, strain NPR1, stronger effect = lower value 0.963 | S. cerevisiae deletion strains, locus YNL209W, strain ssb2, stronger effect = lower value 1.02 | S. cerevisiae deletion strains, locus YNL233W, strain BNI4, stronger effect = lower value 1.03 | S. cerevisiae deletion strains, locus YNL248C, strain rpa49, stronger effect = lower value 0.985 | S. cerevisiae deletion strains, locus YNL250W, strain rad50, stronger effect = lower value 1.02 | S. cerevisiae deletion strains, locus YNL271C, strain bni1, stronger effect = lower value 0.985 | S. cerevisiae deletion strains, locus YNL298W, strain CLA4, stronger effect = lower value 0.996 | S. cerevisiae deletion strains, locus YNL307C, strain MCK1, stronger effect = lower value 0.999 | S. cerevisiae deletion strains, locus YNL322C, strain KRE1 (second series), stronger effect = lower value 1.01 | S. cerevisiae deletion strains, locus YNL322C, strain KRE1, stronger effect = lower value 1.02 | S. cerevisiae deletion strains, locus YNR049C, strain mso1, stronger effect = lower value 1.03 | S. cerevisiae deletion strains, locus YNR052C, strain pop2, stronger effect = lower value 0.981 | S. cerevisiae deletion strains, locus YOL006C, strain TOP1, stronger effect = lower value 1.03 | S. cerevisiae deletion strains, locus YOL012C, strain htz1 0.899 | S. cerevisiae deletion strains, locus YOL147C, strain pex11, stronger effect = lower value 0.997 | S. cerevisiae deletion strains, locus YOR001W, strain rrp6, stronger effect = lower value 1.05 | S. cerevisiae deletion strains, locus YOR061W, strain CKA2, stronger effect = lower value 1.02 | S. cerevisiae deletion strains, locus YOR069W, strain VPS5, stronger effect = lower value 1.02 | S. cerevisiae deletion strains, locus YOR070C, strain gyp1, stronger effect = lower value 1.03 | S. cerevisiae deletion strains, locus YOR080W, strain dia2, stronger effect = lower value 1.03 | S. cerevisiae deletion strains, locus YOR083W, strain WHI5, stronger effect = lower value 0.985 | S. cerevisiae deletion strains, locus YOR106W, strain vam3, stronger effect = lower value 1.01 | S. cerevisiae deletion strains, locus YOR136W, strain idh2, stronger effect = lower value 0.987 | S. cerevisiae deletion strains, locus YOR144C, strain elg1, stronger effect = lower value 0.983 | S. cerevisiae deletion strains, locus YOR184W, strain ser1, stronger effect = lower value 1.01 | S. cerevisiae deletion strains, locus YOR231W, strain MKK1, stronger effect = lower value 1.02 | S. cerevisiae deletion strains, locus YOR265W, strain rbl2, stronger effect = lower value 1.01 | S. cerevisiae deletion strains, locus YOR270C, strain vph1, stronger effect = lower value 1.05 | S. cerevisiae deletion strains, locus YOR290C, strain snf2, stronger effect = lower value 1.04 | S. cerevisiae deletion strains, locus YOR316C, strain cot1, stronger effect = lower value 0.989 | S. cerevisiae deletion strains, locus YPL051W, strain arl3, stronger effect = lower value 1.01 | S. cerevisiae deletion strains, locus YPL078C, strain atp4, stronger effect = lower value 1.02 | S. cerevisiae deletion strains, locus YPL106C, strain sse1, stronger effect = lower value 1.03 | S. cerevisiae deletion strains, locus YPL240C, strain hsp82, stronger effect = lower value 1.03 | S. cerevisiae deletion strains, locus YPL241C, strain CIN2, stronger effect = lower value 1.01 | S. cerevisiae deletion strains, locus YPL256C, strain CLN2, stronger effect = lower value 1.03 | S. cerevisiae deletion strains, locus YPR119W, strain clb2, stronger effect = lower value 0.986 | S. cerevisiae deletion strains, locus YPR141C, strain kar3, stronger effect = lower value 0.989 | S. cerevisiae deletion strains, locus YPR163C, strain tif3, stronger effect = lower value 0.988 | S. cerevisiae deletion strains, locus YPR167C, strain met16, stronger effect = lower value 0.99 | S. cerevisiae deletion strains, strain wtn01, stronger effect = lower value 0.976 | S. cerevisiae strains, strain wild type, stronger effect = lower value 1.02
